Test [1] in a line: qHTS Assay for Identifying Gametocytocidal Compounds (AID 743244; active = well fitted curve in the direction sought with a large enough effect; an effect the other way counts as inactive or inconclusive;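 also: % is scaled to controls: 0 for no effect and ±100 for the full control effect; actives lower the fluorescent signal which means gametocytes are killed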). Conditions: P. falciparum 3D7 stage III-V gametocytes, alamarBlue, 72 h; max response: stronger effect = lower value. The method in brief:
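Viability read-out was resazurin reduction (alamarBlue, 24 h) measured at Ex 525/Em 598 nm. Beforehand, late-stage (III-V) 3D7 P. falciparum gametocytes at 20,000 cells/well were incubated with compound 72 h at 37C under 5% CO2.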

Test [2] is described as follows: qHTS profiling for inhibitors of Plasmodium falciparum (3D7) proliferation (AID 743322).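 Also: infected erythrocytes exposed to compound for 72 h before lysis; 100% = DMSO vehicle wells and 0% = 0.29 µM artemisinin.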 Conditions: P. falciparum 3D7 proliferation; at 28.7 µM (top of the series) unless noted. In a few lines: (§1)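 Parasite DNA was quantified by SYBR Green I fluorescence (ex 485, em 535 nm) after overnight lysis in saponin/Triton buffer at room temperature. Cultures at 0.3% parasitemia and 2.5% hematocrit were first exposed to compound for 72 h at 37 C; signals were normalised to artemisinin (0.29 uM) and vehicle wells.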

A short description of test [3]: qHTS profiling for inhibitors of Plasmodium falciparum (DD2) proliferation (AID 743323). Conditions: lower = more inhibition; at 28.7 µM (top of the series) unless noted. In a few lines:
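SYBR Green fluorescence (ex 485, em 535 nm) of lysed cultures gives parasite DNA content; wells normalized to artemisinin (0.29 uM) and DMSO controls. Infected red cells: 0.3% parasitemia, 2.5% hematocrit, 72 h, 37 C.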

Test [4] in a line: qHTS profiling of the MIPE4 collection as inhibitors of Plasmodium falciparum (3D7) proliferation (AID 743344).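 Also: scaled between DMSO vehicle wells and 0.29 µM artemisinin as full inhibition.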 Conditions: P. falciparum 3D7 in erythrocytes, SYBR Green DNA fluorescence, 72 h; at 28.5 µM (top of the series) unless noted. The method in brief:
as §1

Test [5] is described as follows: qHTS profiling of the MIPE4 collection as inhibitors of Plasmodium falciparum (DD2) proliferation (AID 743345). Conditions: P. falciparum Dd2 in erythrocytes, SYBR Green DNA, 72 h; at 28.5 µM (top of the series) unless noted. In a few lines: as §1
A short description of test [6]: qHTS profiling of the MIPE4 collection as inhibitors of Plasmodium falciparum (DD2) proliferation (Rep 2) (AID 743346). Conditions: P. falciparum Dd2 in erythrocytes, SYBR Green DNA, 72 h; at 28.5 µM (top of the series) unless noted. In a few lines: as §1
Test [7] in a line: qHTS profiling of the MIPE4 collection as inhibitors of Plasmodium falciparum (HB3) proliferation (AID 743347).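 Also: plate controls were DMSO vehicle wells for no effect and artemisinin wells for full effect.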 Conditions: P. falciparum HB3 in erythrocytes, SYBR Green DNA, 72 h; at 28.5 µM (top of the series) unless noted. The method in brief:
as §1

Test [8] can be described thus: qHTS profiling for inhibitors of Plasmodium falciparum (HB3) proliferation (AID 743324; active = well fitted curve in the direction sought with a large enough effect; an effect the other way counts as inactive or inconclusive;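 also: 100% = DMSO vehicle wells and 0% = artemisinin-treated control wells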). Conditions: Plasmodium falciparum HB3 blood-stage proliferation; at 28.7 µM (top of the series) unless noted. In a few lines:
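SYBR Green fluorescence (485 ex/535 em) of lysed cultures, incubated overnight at room temperature in the dark, quantifies parasite DNA. Infected erythrocytes at 0.3% parasitemia and 2.5% hematocrit were exposed 72 h; values normalized to DMSO and 0.29 uM artemisinin controls.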

Several values for one entry are separate records, joined by “and”; a condition that tells them apart may be missing. Identical values can stand only once. Results filed as inconclusive are left out. Activity calls are given as the source filed them. Unless noted, no rule for the calls is given here.

On to `O=C(C=Cc1ccc(/C=C/C(=O)Nc2ccc(C3=NCCN3)cc2)cc1)Nc1ccc(C2=NCCN2)cc1`, for which the max response in test [1] was 6.08% (inactive). Also, the remaining parasite growth % (stronger effect = lower value) in test [2] stood at 15.9%. For the same molecule, in test [3], the activity, percent of control is 27.3%. In test [4], the parasite growth, % of DMSO control stood at 25.9%. For the same molecule, the parasite growth remaining, % of DMSO control (lower = more inhibition) in test [5] stood at 39%. Moreover, the parasite growth, % of control (lower = inhibition) in test [6] was 40.5%. Further, the growth, % of control in test [7] is 54.9%.
For the molecule `NC(=O)c1ccc(I)c([N+](=O)[O-])c1`, the remaining parasite growth % (stronger effect = lower value) in test [2] was 93.8%. In addition, the activity, percent of control in test [3] is 92.6%. In test [4], this molecule showed a parasite growth, % of DMSO control of 71.2%. This molecule registered a parasite growth remaining, % of DMSO control (lower = more inhibition) in test [5] of 97.1%. For the same molecule, the parasite growth, % of control (lower = inhibition) in test [6] was 90.7%.
With `CC[C@@H](C)[C@H](NC(=O)[C@H](CC1CCCCC1)NC(=O)c1ccno1)C(=O)N1CCC2(CCc3ccccc32)CC1`, the remaining parasite growth % (stronger effect = lower value) in test [2] was -1.46%. In addition, the activity, percent of control in test [3] was -0.289%. Moreover, the parasite growth, % of DMSO control in test [4] was determined as 5.26%. This molecule also gave a parasite growth remaining, % of DMSO control (lower = more inhibition) in test [5] of 7.23%. For the same molecule, the parasite growth, % of control (lower = inhibition) in test [6] was determined as 14%. The molecule further had a growth, % of control in test [7] of 5.03%.
For the molecule `COc1ccc([C@@H]2CC(=O)c3c(O)cc(O[C@@H]4O[C@H](CO[C@@H]5O[C@@H](C)[C@H](O)[C@@H](O)[C@@H]5O)[C@@H](O)[C@H](O)[C@@H]4O)cc3O2)cc1O`, in test [4], the parasite growth, % of DMSO control is 83.3% and 61.8%. Besides, in test [5], the parasite growth remaining, % of DMSO control (lower = more inhibition) was 90.3% and 85.6%. In addition, the parasite growth, % of control (lower = inhibition) in test [6] is 120% and 81.3%. The growth, % of control in test [7] was 92% and 93.5%.
Turning to `CN(C)C(=O)c1ccc(S(=O)(=O)c2ccc(NC(=O)[C@@](C)(O)C(F)(F)F)c(Cl)c2)cc1`, the max response in test [1] is 2.79% (inactive). The remaining parasite growth % (stronger effect = lower value) in test [2] is 67.3%. For the same molecule, the activity, percent of control in test [3] came out at 97.4%. The same molecule displayed a parasite growth, % of DMSO control in test [4] of 34.8%. For the same molecule, the parasite growth remaining, % of DMSO control (lower = more inhibition) in test [5] was determined as 96.7%. Also, the parasite growth, % of control (lower = inhibition) in test [6] was determined as 95.9%. For the same molecule, in test [7], the growth, % of control was determined as 62%.
On to `CNC(=O)c1ccc(C)c(-n2c(C)cc(OCc3ccc(F)cc3F)c(Br)c2=O)c1`, for which, in test [1], the max response is 32.9% (inactive). The remaining parasite growth % (stronger effect = lower value) in test [2] came to 91.9%. Moreover, the activity, percent of control in test [3] is 80.8%. The parasite growth, % of DMSO control in test [4] is 42%. The parasite growth remaining, % of DMSO control (lower = more inhibition) in test [5] was 84.9%. Moreover, the parasite growth, % of control (lower = inhibition) in test [6] stood at 50.9%. Also, the growth, % of control in test [7] stood at 93.8%.
With `COc1ccc(CCN2CCN(CCCc3ccccc3)CC2)cc1OC`, the max response in test [1] is -5.52% (inactive). The remaining parasite growth % (stronger effect = lower value) in test [2] worked out at 9.47%. Moreover, the activity, percent of control in test [3] came to 65.7%. Moreover, the parasite growth, % of DMSO control in test [4] was found to be 28.6%. The molecule also gave a parasite growth remaining, % of DMSO control (lower = more inhibition) in test [5] of 95.6%. Also, the parasite growth, % of control (lower = inhibition) in test [6] was found to be 30%. In test [7], this molecule showed a growth, % of control of 21.1%.
Regarding `CS(=O)(=O)c1cccc(CNc2nc(Nc3ccc4c(c3)CCC(=O)N4)ncc2C(F)(F)F)c1`, the remaining parasite growth % (stronger effect = lower value) in test [2] was determined as 106%. Besides, the activity, percent of control in test [3] came to 108%. The molecule also registered a parasite growth, % of DMSO control in test [4] of 12.1%. The molecule also displayed a parasite growth remaining, % of DMSO control (lower = more inhibition) in test [5] of 14.8%. Also, the parasite growth, % of control (lower = inhibition) in test [6] was 28.9%.
As for `CN[C@@H](C)C(=O)N[C@H]1CCCC[C@H]2CC[C@@H](C(=O)N[C@@H](c3ccccc3)c3cn(CCCCc4ccc(CCCCn5cc([C@@H](NC(=O)[C@@H]6CC[C@@H]7CCCC[C@H](NC(=O)[C@H](C)NC)C(=O)N76)c6ccccc6)nn5)cc4)nn3)N2C1=O`, the remaining parasite growth % (stronger effect = lower value) in test [2] was -0.81%. Besides, in test [3], the activity, percent of control came out at 0.253%. In addition, the remaining proliferation (% of control), lower = more inhibition in test [8] is -1.02%. Besides, the parasite growth, % of DMSO control in test [4] stood at 5.44%. The same molecule returned a parasite growth remaining, % of DMSO control (lower = more inhibition) in test [5] of 8.15%. For the same molecule, in test [6], the parasite growth, % of control (lower = inhibition) amounted to 9.02%. In addition, in test [7], the growth, % of control was 3.6%.
On to `CN(C)c1ccc(Nc2nc(N)n(C(=O)c3c(F)cccc3F)n2)cc1`, for which the max response in test [1] was -28% (inactive). Further, the remaining parasite growth % (stronger effect = lower value) in test [2] worked out at 4.41%. The activity, percent of control in test [3] worked out at 8.82%. In test [4], this molecule had a parasite growth, % of DMSO control of 10.5%. Besides, in test [5], the parasite growth remaining, % of DMSO control (lower = more inhibition) turned out to be 51.7%. Moreover, the parasite growth, % of control (lower = inhibition) in test [6] was 13.6%. In addition, the growth, % of control in test [7] was determined as 6.51%.
As for `NC(=O)c1ccc(-c2nc(-c3ccc4c(c3)OCO4)c(-c3ccccn3)[nH]2)cc1`, the remaining parasite growth % (stronger effect = lower value) in test [2] turned out to be 82.3%. Besides, the activity, percent of control in test [3] worked out at 88.1%. Moreover, in test [8], the remaining proliferation (% of control), lower = more inhibition is 71.6%. The parasite growth, % of DMSO control in test [4] worked out at 42.9%. Besides, the parasite growth remaining, % of DMSO control (lower = more inhibition) in test [5] was 55.7%. For the same molecule, the parasite growth, % of control (lower = inhibition) in test [6] is 32.2%.
On to `CCOc1cc(N2CCC(O)CC2)ccc1Nc1ncc2c(n1)N(C)c1ccccc1C(=O)N2C`, for which, in test [2], the remaining parasite growth % (stronger effect = lower value) was determined as 6.85%. In addition, in test [3], the activity, percent of control amounted to 1.46%. Further, in test [8], the remaining proliferation (% of control), lower = more inhibition is -0.346%. The parasite growth, % of DMSO control in test [4] came out at 4.46%. In test [5], this molecule came in with a parasite growth remaining, % of DMSO control (lower = more inhibition) of 7.18%. For the same molecule, the parasite growth, % of control (lower = inhibition) in test [6] came out at 5.98%. The same molecule returned a growth, % of control in test [7] of 5.43%.
For `NC(=O)c1ccc(-c2nc(-c3ccc4c(c3)OCCO4)c(-c3ccccn3)[nH]2)cc1`, the remaining parasite growth % (stronger effect = lower value) in test [2] is 15.5%. The activity, percent of control in test [3] was 4.9%. Moreover, the parasite growth, % of DMSO control in test [4] came out at 25.9%. In test [5], this molecule gave a parasite growth remaining, % of DMSO control (lower = more inhibition) of 18.9%. The parasite growth, % of control (lower = inhibition) in test [6] came out at 18.6%. This molecule also registered a growth, % of control in test [7] of 12.9%.
